Test results: the supplement of paper PMC10849652
Of roughly 7,900 targets only a part is listed; those with a hit were picked by preference. About 0.6% of all pairs of compound and target were hits.

Compound: C1COCCN1CCN2C3=CC=CC=C3N=C2NC(=O)C4=CC(=CC=C4)[N+](=O)[O-] [IRAK-1-4 Inhibitor I]
Test: log2 fold change, soluble protein after heating vs DMSO (PISA); higher = thermal stabilisation; K562 cells, 10 uM, 30 min; active = over 0.2 and 3.5 SD of the protein, either way, in both replicates (recomputed)
How it was run: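 Thermal stability values are relative to control samples and come from duplicates. They are expressed as log2 fold changes. For measurement, K562 cells (2×10^6 cells/mL) received 10 μM compound for 30 min, and aliquots were heated for 3 min over 48°C-58°C, pooled, and extracted at 4°C in PBS with 0.5% NP-40. Soluble protein, the supernatant after 21,000xg for 90 min, was quantified by TMTpro 16plex LC-MS/MS with equalised channel sums.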

UniProt P12270, sequence (P12270 whole entry, looked up): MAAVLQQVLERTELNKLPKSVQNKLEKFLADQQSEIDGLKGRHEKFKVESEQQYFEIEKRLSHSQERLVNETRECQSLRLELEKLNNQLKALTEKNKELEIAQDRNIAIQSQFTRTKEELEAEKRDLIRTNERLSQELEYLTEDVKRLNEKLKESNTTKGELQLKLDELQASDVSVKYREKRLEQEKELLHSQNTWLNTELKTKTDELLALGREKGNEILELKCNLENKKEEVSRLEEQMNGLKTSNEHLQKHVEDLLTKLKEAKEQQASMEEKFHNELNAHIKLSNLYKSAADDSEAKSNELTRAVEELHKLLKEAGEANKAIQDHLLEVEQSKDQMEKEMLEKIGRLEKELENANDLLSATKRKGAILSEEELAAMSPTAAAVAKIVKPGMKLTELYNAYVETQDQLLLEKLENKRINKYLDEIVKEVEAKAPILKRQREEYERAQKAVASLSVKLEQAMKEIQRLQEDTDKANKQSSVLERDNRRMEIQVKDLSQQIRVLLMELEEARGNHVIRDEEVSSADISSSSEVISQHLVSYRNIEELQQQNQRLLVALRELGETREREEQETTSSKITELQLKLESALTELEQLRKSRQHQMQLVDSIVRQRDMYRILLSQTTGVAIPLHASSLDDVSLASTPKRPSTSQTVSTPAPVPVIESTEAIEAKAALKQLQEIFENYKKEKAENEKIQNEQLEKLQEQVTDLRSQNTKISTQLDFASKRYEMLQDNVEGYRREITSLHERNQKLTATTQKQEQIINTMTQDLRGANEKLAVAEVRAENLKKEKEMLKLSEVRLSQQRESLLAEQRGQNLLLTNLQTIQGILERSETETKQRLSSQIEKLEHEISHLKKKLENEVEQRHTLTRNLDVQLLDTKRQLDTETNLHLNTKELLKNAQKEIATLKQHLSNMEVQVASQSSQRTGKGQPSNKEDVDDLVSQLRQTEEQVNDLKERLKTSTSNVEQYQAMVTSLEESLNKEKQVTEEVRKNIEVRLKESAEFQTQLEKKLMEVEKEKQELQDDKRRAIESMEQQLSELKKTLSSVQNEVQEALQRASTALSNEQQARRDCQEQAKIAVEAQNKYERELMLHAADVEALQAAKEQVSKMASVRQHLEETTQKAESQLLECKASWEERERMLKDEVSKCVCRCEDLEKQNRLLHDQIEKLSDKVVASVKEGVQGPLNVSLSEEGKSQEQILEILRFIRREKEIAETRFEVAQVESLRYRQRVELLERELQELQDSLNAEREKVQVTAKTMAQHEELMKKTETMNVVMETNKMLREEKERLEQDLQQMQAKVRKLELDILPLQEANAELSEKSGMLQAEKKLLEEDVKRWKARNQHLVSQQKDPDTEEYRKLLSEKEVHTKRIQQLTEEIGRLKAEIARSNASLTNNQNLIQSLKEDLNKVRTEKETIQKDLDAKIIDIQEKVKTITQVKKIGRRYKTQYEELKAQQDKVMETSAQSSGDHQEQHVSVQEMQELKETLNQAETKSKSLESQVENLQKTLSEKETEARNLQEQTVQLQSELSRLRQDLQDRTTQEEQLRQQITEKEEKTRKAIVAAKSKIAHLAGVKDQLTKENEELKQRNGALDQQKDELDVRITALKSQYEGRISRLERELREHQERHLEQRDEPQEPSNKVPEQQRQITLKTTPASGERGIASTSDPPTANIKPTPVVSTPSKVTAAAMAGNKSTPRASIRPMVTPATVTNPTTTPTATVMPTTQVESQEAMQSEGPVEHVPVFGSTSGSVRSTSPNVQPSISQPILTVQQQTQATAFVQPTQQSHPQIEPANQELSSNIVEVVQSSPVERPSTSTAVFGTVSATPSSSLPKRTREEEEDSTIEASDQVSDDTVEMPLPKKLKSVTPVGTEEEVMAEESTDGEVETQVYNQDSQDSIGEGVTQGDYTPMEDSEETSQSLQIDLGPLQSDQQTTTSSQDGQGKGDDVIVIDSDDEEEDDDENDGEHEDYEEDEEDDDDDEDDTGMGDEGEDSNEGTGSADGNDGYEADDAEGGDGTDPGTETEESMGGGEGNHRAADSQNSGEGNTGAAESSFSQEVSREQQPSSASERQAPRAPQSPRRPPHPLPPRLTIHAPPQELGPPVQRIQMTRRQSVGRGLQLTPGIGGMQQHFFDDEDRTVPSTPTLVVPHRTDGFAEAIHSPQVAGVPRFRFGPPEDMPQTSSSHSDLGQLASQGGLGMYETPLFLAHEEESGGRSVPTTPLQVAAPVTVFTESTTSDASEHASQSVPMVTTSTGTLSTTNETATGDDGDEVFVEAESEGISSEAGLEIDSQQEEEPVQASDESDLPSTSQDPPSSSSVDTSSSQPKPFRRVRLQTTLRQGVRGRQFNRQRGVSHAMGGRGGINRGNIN
UniProt P49754, sequence (P49754 whole entry, looked up): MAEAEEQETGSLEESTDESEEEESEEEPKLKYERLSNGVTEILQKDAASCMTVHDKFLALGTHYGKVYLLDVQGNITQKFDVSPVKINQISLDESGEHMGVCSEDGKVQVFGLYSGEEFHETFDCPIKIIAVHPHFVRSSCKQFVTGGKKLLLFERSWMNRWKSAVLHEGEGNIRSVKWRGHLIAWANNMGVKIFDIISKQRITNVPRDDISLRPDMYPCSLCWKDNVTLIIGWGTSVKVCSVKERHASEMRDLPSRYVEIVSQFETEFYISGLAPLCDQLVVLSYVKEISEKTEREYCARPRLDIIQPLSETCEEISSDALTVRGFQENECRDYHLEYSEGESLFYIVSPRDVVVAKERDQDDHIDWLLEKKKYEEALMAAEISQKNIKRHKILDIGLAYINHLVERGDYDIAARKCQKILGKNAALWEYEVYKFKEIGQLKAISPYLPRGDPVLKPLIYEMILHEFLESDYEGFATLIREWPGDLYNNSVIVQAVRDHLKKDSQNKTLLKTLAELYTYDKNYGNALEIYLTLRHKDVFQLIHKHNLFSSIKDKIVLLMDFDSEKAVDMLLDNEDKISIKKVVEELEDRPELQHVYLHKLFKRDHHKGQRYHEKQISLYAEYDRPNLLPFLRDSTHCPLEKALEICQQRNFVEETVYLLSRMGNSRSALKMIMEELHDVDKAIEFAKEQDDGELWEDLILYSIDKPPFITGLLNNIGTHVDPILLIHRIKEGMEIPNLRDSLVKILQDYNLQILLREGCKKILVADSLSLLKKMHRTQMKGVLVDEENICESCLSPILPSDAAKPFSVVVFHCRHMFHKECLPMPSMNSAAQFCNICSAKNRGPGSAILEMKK
UniProt Q5BJH2, sequence (Q5BJH2 whole entry, looked up): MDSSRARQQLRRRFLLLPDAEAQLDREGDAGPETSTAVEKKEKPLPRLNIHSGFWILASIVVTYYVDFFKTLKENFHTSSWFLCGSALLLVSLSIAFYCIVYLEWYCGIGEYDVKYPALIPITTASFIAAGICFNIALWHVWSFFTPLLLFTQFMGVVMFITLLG
UniProt Q9NV66, sequence (Q9NV66 whole entry, looked up): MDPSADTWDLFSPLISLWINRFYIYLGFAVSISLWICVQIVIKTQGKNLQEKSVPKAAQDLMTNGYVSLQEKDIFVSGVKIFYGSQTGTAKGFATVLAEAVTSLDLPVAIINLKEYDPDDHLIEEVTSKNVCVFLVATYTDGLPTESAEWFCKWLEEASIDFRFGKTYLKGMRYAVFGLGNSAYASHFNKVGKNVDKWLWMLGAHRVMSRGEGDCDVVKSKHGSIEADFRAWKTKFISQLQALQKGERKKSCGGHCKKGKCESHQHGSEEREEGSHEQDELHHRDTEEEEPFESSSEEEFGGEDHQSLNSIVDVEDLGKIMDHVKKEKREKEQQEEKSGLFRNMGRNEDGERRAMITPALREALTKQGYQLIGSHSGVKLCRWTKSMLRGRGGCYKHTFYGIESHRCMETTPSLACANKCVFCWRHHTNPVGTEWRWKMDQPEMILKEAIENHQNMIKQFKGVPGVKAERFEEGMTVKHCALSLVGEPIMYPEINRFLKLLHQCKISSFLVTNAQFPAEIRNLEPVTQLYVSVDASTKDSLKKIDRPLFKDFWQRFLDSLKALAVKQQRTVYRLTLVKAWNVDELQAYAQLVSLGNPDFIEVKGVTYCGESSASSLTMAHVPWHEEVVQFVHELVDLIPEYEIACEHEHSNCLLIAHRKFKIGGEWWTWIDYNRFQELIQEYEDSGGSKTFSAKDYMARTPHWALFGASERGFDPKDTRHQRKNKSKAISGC
UniProt Q8NEZ2, sequence (Q8NEZ2 whole entry, looked up): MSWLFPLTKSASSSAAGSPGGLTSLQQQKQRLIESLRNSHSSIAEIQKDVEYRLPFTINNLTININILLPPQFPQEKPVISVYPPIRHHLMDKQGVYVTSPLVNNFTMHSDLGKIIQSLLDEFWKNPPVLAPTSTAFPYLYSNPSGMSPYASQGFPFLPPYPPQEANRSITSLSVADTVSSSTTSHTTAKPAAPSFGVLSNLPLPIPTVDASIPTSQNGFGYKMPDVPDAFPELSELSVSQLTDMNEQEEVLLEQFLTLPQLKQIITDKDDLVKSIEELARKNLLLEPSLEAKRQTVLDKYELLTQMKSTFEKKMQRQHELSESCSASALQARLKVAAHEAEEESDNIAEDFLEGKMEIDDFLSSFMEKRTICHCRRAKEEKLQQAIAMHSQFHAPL
UniProt Q9HAD4, sequence (Q9HAD4 whole entry, looked up): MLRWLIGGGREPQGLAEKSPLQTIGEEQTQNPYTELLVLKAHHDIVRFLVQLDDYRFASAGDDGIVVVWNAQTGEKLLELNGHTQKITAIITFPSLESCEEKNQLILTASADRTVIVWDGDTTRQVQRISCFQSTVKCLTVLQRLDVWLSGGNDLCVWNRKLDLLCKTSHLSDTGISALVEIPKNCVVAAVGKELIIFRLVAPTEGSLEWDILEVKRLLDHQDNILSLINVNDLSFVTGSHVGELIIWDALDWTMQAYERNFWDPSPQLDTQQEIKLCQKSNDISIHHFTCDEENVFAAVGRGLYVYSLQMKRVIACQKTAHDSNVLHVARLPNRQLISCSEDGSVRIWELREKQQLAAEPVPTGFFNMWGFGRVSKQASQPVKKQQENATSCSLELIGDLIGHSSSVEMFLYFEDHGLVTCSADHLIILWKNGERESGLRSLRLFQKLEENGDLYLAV

log2 fold change, inactive:
TMEM223 (UniProt A0PJW6) 0.039, USP25 isoform 3 (UniProt Q9UHP3) 0.002, VPS41 (UniProt P49754) -0.002, WDR47 (UniProt O94967) -0.089, TMEM128 (UniProt Q5BJH2) -0.046, WDR41 (UniProt Q9HAD4) -0.024, TMEM9 (UniProt Q9P0T7) 0.076, VPS51 (UniProt Q9UID3) 0.016, TYW1 (UniProt Q9NV66) -0.031, TUBAL3 (UniProt A6NHL2) -0.046, TOM1L1 (UniProt O75674) 0.006, TPR (UniProt P12270) 0.03, TP53BP1 isoform 2 (UniProt Q12888) -0.059, TRAPPC2L (UniProt Q9UL33) -0.013, U2AF1 isoform 2 (UniProt Q01081) -0.133, TMEM9B (UniProt Q9NQ34) -0.019, VPS37A (UniProt Q8NEZ2) 0.045, WEE1 (UniProt P30291) 0.025, TNFAIP8 isoform 4 (UniProt O95379) -0.018, UBAP2L isoform 5 (UniProt Q14157) 0.053, WDR43 (UniProt Q15061) 0.023, UFD1 isoform 1 (UniProt Q92890) 0.025
